Experimental data reported in PubChem BioAssay.

system: not listed separately; assay: probe aLAP1 signal on lysate-treated microarray – cell lysate, small-molecule microarray, COS7 lysate, primary screen (AID 1124); settings: probe aLAP1, fluorescence, higher = more signal;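 further: lysate comes from COS7 cells expressing LAP1 and is applied at 0.3 µg/mL; score merges spot fluorescence near 667 nm with signal-to-noise over triplicate slides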

**Q.** Which composite z-score does the source give for C=CCNC(=O)[C@H]1[C@@H]2C(=O)O[C@@H](c3ccccc3)[C@@H](c3ccccc3)N2[C@@H](c2ccc(OCCO)cc2)[C@]12C(=O)Nc1ccc(C#CCC(C(=O)OC)C(=O)OC)cc12 here?
**A.** Its composite z-score is 0.979.

**Q.** For C=CCN1Cc2ccccc2[C@@H]2OC(c3ccc(OCCCO)cc3)=N[C@]2(CCS(=O)(=O)c2ccccc2)C1=O, which composite z-score is on record?
**A.** Its composite z-score is 0.725.

**Q.** For C[N+](C)(C)CCCC[C@@H]1NC(=O)[C@H]2C[C@@H](C(=O)NCCCCCCNC(=O)CS)[C@@H](c3ccc(O)cc3)N2C1=O, which composite z-score is on record?
**A.** The composite z-score was 1.49.

**Q.** With CC(=O)Nc1cc(Br)ccc1C(=O)NCc1ccccc1 as the compound, how does the composite z-score read?
**A.** The composite z-score was -0.458.

**Q.** Which composite z-score does the source give for O=C1C2C=CC(C(O)c3ccc4c(c3)OCO4)N(Nc3ccc([N+](=O)[O-])cc3)C2C(=O)N1c1ccccc1 (stereo not drawn) here?
**A.** The composite z-score was 0.345.

**Q.** Which composite z-score does the source give for COc1ccc(C(O)C2C=CC3C(=O)N(C)C(=O)C3N2N(c2ccccc2)c2ccccc2)c2ccccc12 (stereo not drawn) here?
**A.** The composite z-score was 0.976.

**Q.** Which composite z-score does the source give for COc1cc2c(cc1O)C=[N+](Cc1cc3c(cc1Br)OCO3)CC2 here?
**A.** Its composite z-score is 0.27.

system: Sam68 (KHDRBS1); assay: compounds binding KHDRBS1 protein – biochemical, small-molecule microarray, 635 nm fluorescence, primary screen (AID 1125); settings: higher = more signal;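 further: score merges 667 nm channel intensity with signal to noise over triplicate slides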

**Q.** Which composite z-score does the source give for CC(C)N1CC=CC23O[C@@H]4C=CCOC(=O)[C@@H]4[C@H]2C(=O)N(CCCCCO)[C@@H]3C1=O (stereo partly drawn) here?
**A.** The composite z-score was -0.135.

**Q.** Which composite z-score does the source give for [N-]=[N+]=Nc1ccccc1C[C@@]1(C(=O)N2CCCCC2)N=C(c2ccc(OCCCO)cc2)O[C@@H]1c1ccccc1 here?
**A.** Its composite z-score is 1.22.

**Q.** With OCC1C=C(/C=C/c2ccccc2)CN1Cc1ccccc1Br (stereo not drawn) as the compound, how does the composite z-score read?
**A.** Its composite z-score is 1.01.

**Q.** For C=CC[C@@]1(C(=O)N2CCCCC2)N=C(c2ccc(OCCCO)cc2)O[C@@H]1c1ccccc1N=[N+]=[N-], which composite z-score is on record?
**A.** The composite z-score was 1.29.

**Q.** With CO[C@H]1O[C@H](CO)[C@@H](OC(=O)Nc2ccc(Oc3ccccc3)cc2)[C@H](OC(=O)Nc2ccc3c(c2)OCO3)[C@@H]1OC(=O)Nc1ccc2c(c1)OCO2 as the compound, how does the composite z-score read?
**A.** The composite z-score was 1.3.

**Q.** With COCCOC(=O)N1C(=O)[C@@]2(c3ccccc31)[C@H](C(=O)N1CCc3cc(OC)c(OC)cc3C1)[C@H]1C(=O)O[C@H](c3ccccc3)[C@H](c3ccccc3)N1[C@@H]2c1ccc(O)cc1 as the compound, how does the composite z-score read?
**A.** Its composite z-score is 1.31.

**Q.** Which composite z-score does the source give for CCCCC(=C=CC[C@@H](O)c1cccc(OCCO)c1)C[C@@H](O)c1ccccn1 here?
**A.** The composite z-score was 1.29.

**Q.** Which composite z-score does the source give for CCOC(=O)C[C@H]1[C@H](OC(=O)c2cc3ccccc3oc2=O)[C@@H](NC(=O)CC(C)C)c2cc(OCCCO)ccc2N1C(=O)c1ccccc1 here?
**A.** Its composite z-score is 1.21.

**Q.** For CC(C)(C)OC(=O)CC[C@@]1(C(=O)N2CCCCC2)N=C(c2ccc(OCCCO)cc2)O[C@@H]1c1ccccc1, which composite z-score is on record?
**A.** Its composite z-score is 1.29.

**Q.** For Cc1ccc(S(=O)(=O)N2C[C@@H](C(=O)O)[C@H](Sc3ccccc3)C[C@H]2c2ccccc2)cc1, which composite z-score is on record?
**A.** The composite z-score was 1.29.

**Q.** For O=C1[C@H]2C=C(Br)[C@H](C[C@@H]2OCCCCCCO)[C@@]12CO2, which composite z-score is on record?
**A.** Its composite z-score is -0.733.

**Q.** For COc1ccc(C(=O)Nc2cccc(CN3C(=O)[C@]4(O[C@H](CCn5cc(CCO)nn5)[C@@H]([Si](C)(C)c5ccc(OC)cc5)[C@@H]4C)c4ccccc43)c2)cc1, which composite z-score is on record?
**A.** Its composite z-score is 1.1.

**Q.** For C=C[C@H](C)[C@@H](OC(=O)Nc1ccc(SC)cc1)c1ccc(O)c2ccccc12, which composite z-score is on record?
**A.** The composite z-score was 1.32.

**Q.** For COCCOC(=O)N1C(=O)[C@@]2(c3cc(C#CC4(O)CCCCCC4)ccc31)[C@H](C(=O)Nc1nc3ccccc3s1)[C@H]1C(=O)O[C@H](c3ccccc3)[C@H](c3ccccc3)N1[C@@H]2c1ccccc1OCCO, which composite z-score is on record?
**A.** Its composite z-score is 1.3.

**Q.** With C=CCC(OC(C)=O)[C@@H]1[C@@H](N(Cc2ccc(-c3ccccc3)cc2)C(=O)Cc2ccc(F)cc2)c2cc(OCCCO)ccc2N1C(=O)c1ccc2ccccc2c1 (stereo partly drawn) as the compound, how does the composite z-score read?
**A.** The composite z-score was 0.112.

**Q.** Which composite z-score does the source give for CN(C)CCCC[C@@H]1NC(=O)[C@H]2C[C@@H](C(=O)NCCCCCN)[C@@H](c3cccc(OCCO)c3)N2C1=O here?
**A.** Its composite z-score is 1.19.

**Q.** For C=CC[C@]1(C(=O)NCc2ccccc2)N=C(c2ccc(OCCCO)cc2)O[C@H]1c1ccccc1CN=[N+]=[N-], which composite z-score is on record?
**A.** Its composite z-score is 1.31.

**Q.** With O=C(CS)NCCCCCNC(=O)[C@@H]1C[C@@H]2C(=O)NCC(=O)N2[C@@H]1c1ccc(O)cc1 as the compound, how does the composite z-score read?
**A.** Its composite z-score is 0.692.

**Q.** With C=CCC(OC(C)=O)[C@@H]1[C@@H](N(Cc2ccc(-c3cccc(C(F)(F)F)c3)o2)C(=O)c2cccc3ccccc23)c2cc(OCCCO)ccc2N1C(=O)Cc1ccc2ccccc2c1 (stereo partly drawn) as the compound, how does the composite z-score read?
**A.** The composite z-score was 0.153.

**Q.** With C=CCC(OC(C)=O)[C@@H]1[C@@H](N(Cc2ccc(-c3cccc(C(F)(F)F)c3)o2)C(=O)Cc2ccc(OC)cc2)c2cc(OCCCO)ccc2N1C(=O)c1ccc2ccccc2c1 (stereo partly drawn) as the compound, how does the composite z-score read?
**A.** The composite z-score was -0.651.

**Q.** For CC(C)CN1C(=O)[C@@]2(c3ccc([N+](=O)[O-])cc3)CC(=O)N(C3CCCCC3)[C@@H]2c2ccc(CO)cc21, which composite z-score is on record?
**A.** The composite z-score was -0.859.
